Measurements as given in ChEMBL document CHEMBL1157539, “Thousands of chemical starting points for antimalarial lead identification” (Nature, 2010).

What was measured:
Type in all cases: functional
Plasmodium falciparum [1] = assay: GSK_TCMDC: Inhibition of Plasmodium falciparum 3D7 in whole red blood cells, using parasite LDH activity as an index of growth. Test compounds present at 2uM
Plasmodium falciparum [2] = assay: GSK_TCMDC: Inhibition of Plasmodium falciparum Dd2 in whole red blood cells, using parasite LDH activity as an index of growth. Test compounds present at 2uM
HepG2 = assay: GSK_TCMDC: Percent inhibition of human HepG2 cell line. Test compounds present at 10uM.

| SMILES | Inhibition (Plasmodium falciparum [1]) | Inhibition (Plasmodium falciparum [2]) | Inhibition (HepG2) |
| --- | --- | --- | --- |
| CC(Cc1ccc(Cl)cc1)Nc1nc(NC2CCCC2)nc(N2CCC(C#N)(c3ccccc3)CC2)n1 (configuration not stated) | 99% | 95% | 15% |
| Cc1ccc2c(c1)c(-c1ccccc1)c(-c1ccccc1)n2CC(O)CN1CCN(CC=Cc2ccccc2)CC1 (configuration not stated) | 98% | 98% | 0% |
| Br.CCCCc1ccc(CCNCCCCCCNCCc2ccc(O)c(O)c2)cc1 | 100% | 0% | 45% |
| COc1cccc(NC(=O)Nc2c(-c3cccc(C(F)(F)F)c3)c(C(F)(F)F)nn2C)c1 | 93% | 30% | 2% |
| COc1cc(-c2cnc(N)c(-c3nc4ccccc4[nH]3)c2)cc(OC)c1OC.Cl | 100% | 57% | 59% |
| Cc1cc2c(cc1C(F)(F)F)N(C(=O)Nc1cccc(C(=O)NC3CCN(Cc4ccccc4)CC3)c1)CC2 | 91% | 0% | 19% |
| CCCCC(=O)Nc1cc(=O)[nH]c2nc(-c3ccc(Cl)cc3)nn12 | 89% | 77% | 1% |
| Cc1ccc(NC(=O)c2ccc(N3CCN(c4ccncc4)CC3)cc2)cc1F.O=C(O)C(F)(F)F | 100% | 79% | 47% |
| COc1cc(CN2CCC(C(=O)Nc3ccc(-c4cccc(C)c4)cc3)CC2)ccc1O | 100% | 85% | 25% |
| CCCNC(=O)C1CCN(C(c2ccc(Cl)cc2)c2ccc(Cl)cc2)CC1 | 98% | 96% | 7% |
| CC(C)CNCc1cccc(-c2cccc(CNCCCN3CCN(C)CC3)c2)c1.O=C(O)C(F)(F)F | 88% | 7% | 5% |
| CCc1ccc2nc(-c3ccc(F)cc3)nc(SCC(=O)Nc3sc(C)c(C)c3C#N)c2c1 | 98% | 5% | 0% |
| Cc1ccc(-c2cc(C(=O)Nc3ccc(S(=O)(=O)N4CC(C)OC(C)C4)cc3)[nH]n2)c(O)c1 (configuration not stated) | 91% | 98% | 16% |
| CCNc1cc(C(=O)N[C@@H](Cc2ccccc2)[C@H](O)CNC(C)(C)CCCC(C)C)cc(N2CCCCS2(=O)=O)c1.O=CO | 98% | 98% | 5% |
| Cc1ccc(Cl)cc1NC(=O)c1c(-c2ccccc2Cl)noc1C | 88% | 37% | 9% |
| CS(=O)(=O)NCCCNCc1cccc(-c2ccc(-c3nc4cc(C(F)(F)F)ccc4[nH]3)cc2)c1.O=C(O)C(F)(F)F | 100% | 85% | 17% |
| O=C(NC1CCN(c2ccnc3ccccc23)C1)c1cccc(C(F)(F)F)c1.O=C(O)C(F)(F)F (configuration not stated) | 94% | 86% | 28% |
| CC(=O)c1cccc(NC(=O)c2ccc(Cl)c(S(=O)(=O)N3CCc4ccccc43)c2)c1 | 93% | 11% | 13% |
| CC1CN(c2ccc(NC(=O)c3ccsc3)cc2C(=O)N2CCN(Cc3ccc(C(C)(C)C)cc3)CC2)CC(C)O1 (configuration not stated) | 90% | 80% | 12% |
| Cn1nccc1C(=O)NCCNCc1ccc(-c2ccc(-c3nc4ccccc4[nH]3)s2)cc1.O=C(O)C(F)(F)F | 100% | 97% | 23% |
| N#Cc1cncc(-c2nc3c(N4CCC(Cc5ccccc5)CC4)cccc3n2C2CCNC2)c1.O=C(O)C(F)(F)F (configuration not stated) | 88% | 7% | 5% |
| O=C(NC1CCN(CCN2CCc3ccccc3CC2)CC1)c1ccc(-c2ccc(C(F)(F)F)cc2)cc1 | 99% | 43% | 45% |
| NC(=O)c1cccc(C(=O)Nc2cccc(-c3cccc(-c4nc5cc(F)ccc5[nH]4)c3)c2)c1 | 100% | 73% | 47% |
| Cc1noc(C)c1-c1cccc(CNCc2ccc(-c3ccc(-c4nc5cc(C(F)(F)F)ccc5[nH]4)s3)cc2)c1.O=C(O)C(F)(F)F | 100% | 99% | 54% |
| COc1cccc(CCc2ccc(O)c3c2C[C@H]2C[C@H]4[C@H](N(C)C)C(O)=C(C(N)=O)C(=O)[C@@]4(O)C(O)=C2C3=O)c1.Cl | 93% | 67% | 43% |
| O=C(Nc1cccc(-c2ccc(-c3nc4cc(C(F)(F)F)ccc4[nH]3)cc2)c1)c1ccoc1 | 98% | 42% | 76% |
| COc1ccc2nccc([C@@H](O)CN3CCC(NC(=O)c4ccc(Oc5ccccc5)cc4)CC3)c2c1 | 82% | 13% | 39% |
| Cc1[nH]c(-c2ccc(F)cc2)cc1C(=O)NC1CCN(Cc2ccccc2)CC1 | 84% | 9% | 6% |
| CC(=O)Nc1ncc(C(=O)Nc2cccc(-c3cccc(-c4nc5ccccc5[nH]4)c3)c2)s1 | 92% | 38% | 16% |
